High-throughput results (PubChem BioAssay)
HCV inhibitor = HCV inhibition; AID 651820; Potency, µM (highest dose often 41.8 µM), for inactives: at the top dose activity change, negative = inhibition, usual class: inhibitors; Huh7.5.1 HCVcc-Cre infection, luciferase reporter, 44 h; 340,000 compounds, 3.4% hits; further: potency means the concentration at half of the fitted maximal effect; on the % scale 0 is the no-effect control and ±100 the full control effect
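Infectious HCVcc-Cre (~0.5 moi) was added to cells just after compound, with cells seeded 4 h earlier at 1,000 per well. Luciferase activity after 44 h culture reported infection; substrate was incubated 15 min at room temperature before reading.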
Shiga toxin inh = inhibitors of Shiga toxin in Vero cells; 290,000 compounds, 9.2% hits; AID 2315; inhibition, % at 38.7 µM; Vero cells, Shiga toxin protein synthesis inhibition reporter; in the data active means inhibition mostly above about 28%, no sharp cut-off; inactive means mostly below about 43%; further: 0% is about no effect
CHX counter = counter-screen for Shiga toxin inhibitors: cycloheximide protein synthesis inhibition; 300,000 compounds, 12% hits; AID 2314; cell reporter, cycloheximide protein synthesis inhibition counterscreen; max response, %; in the data active means max response mostly above about 13%, no sharp cut-off; inactive means mostly below about 14%; further: read at 38.3 µM for the half of the compounds with a filed dose; 0% is about no effect
Pf growth 48h = inhibits P. falciparum growth in the first generation, 48 h | P. falciparum luciferase growth in erythrocytes, 48 h | Potency, µM (series often up to 28.7 µM), without a hit: at the top dose activity change, negative = inhibition, usual class: inhibitors | 310,000 compounds, 5.9% hits; further: potency means the concentration at half of the fitted maximal effect; on the % scale 0 is the no-effect control and ±100 the full control effect
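Luciferase-expressing P. falciparum in infected erythrocytes (2% hematocrit, 0.1% parasitemia final) in RPMI 1640/0.5% Albumax were exposed to compound for 48 hours at 37 C, 5% CO2; growth read as luminescence.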
Pf growth 96h = inhibits malaria parasite growth, 96 h; P. falciparum luciferase reporter growth, 96 h; AID 504834; Potency, µM (titrated, usually from 28.7 µM), for inactives: at the top dose activity change, negative = inhibition, actives largely listed as inhibitors; 320,000 compounds, 6.9% hits; further: potency means the concentration at half of the fitted maximal effect; on the % scale 0 is the no-effect control and ±100 the full control effect
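Cell-based qHTS: luciferase-tagged P. falciparum in erythrocytes (2% hematocrit, 0.05% parasitemia final) incubated with compounds for 96 hours, 37 C, 5% CO2; luciferase detection reagent then added and luminescence measured.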
HCMV inh = inhibitors of human cytomegalovirus. HFF cells, HCMV-luciferase reporter, 72 h; hits give low values. activity change, negative = inhibition, % at 57.5 µM. 410,000 compounds, 4.5% hits; in the data active means activity change below about -60%; inconclusive means no clear call, values can overlap the other calls; inactive means above about -39%; further: on the % scale 0 is the no-effect control and ±100 the full control effect
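Two compound doses tested in HFFs infected with HCMV-luciferase, MOI 1 PFU/cell, 72 h at 37C. Lysate luminescence read with OneGlo; data normalized against buffer-only and 10uM Salinomycin inhibitor controls.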
Starred values were filed as active, the others as inactive; ? = inconclusive; . = no result given; [ ] = remark or other dose. The list is not random: actives were taken first. Their share in the collection is about 21%. Unless noted, the call rests on the fitted dose curve; in most records, active means well fitted inhibition curve with a large enough effect; inconclusive means small, poorly fitted or top-dose-only effect, or another doubt; inactive means no such curve, though single readings can be large or run the other way.

SMILES | HCV inhibitor | Shiga toxin inh | CHX counter | Pf growth 48h | Pf growth 96h | HCMV inh
COc1ccc(C2C3C=CCC(c4cccc(-c5ccc(C)cc5)c4)C3C(=O)N2Cc2ccccc2)cc1Cl (stereo not drawn) | 12% | -5 | -8 | 12µM* | ? | -8
COc1ccc(OCCSc2nnc(CC(=O)Nc3cccc(Cl)c3Cl)n2C)cc1 | . | 36 | 23* | . | 36% | 34
O=C(N/N=C/c1cccnc1)c1cccc(N2CCCC2=O)c1 | 1% | 35 | 27* | 25% | 40% | 28
CC(C)NC(=O)c1ccc(N2CCOCC2)nc1 | 9% | 5 | 9 | . | 5% | 59
Cn1nccc1C(=O)NC(=S)Nc1sc2c(c1C#N)CCCCC2 | 7% | 34 | 17 | 106% | 234% | 98
Cc1cccc(NC(=O)Cn2nnc(-c3nc(-c4ccncc4)no3)c2N)c1 | . | . | . | . | . | 5
N#CCC(=O)N/N=C/c1cc(Br)ccc1OCc1cccc2ccccc12 | ? | -6 | -9 | 13µM* | ? | 32
CC(C)c1ccc(N2C(=O)NC(=O)/C(=C\c3cnc(-c4ccccc4)nc3)C2=O)cc1 | 10% | 146 | 6 | 78% | 196% | -88*
C/C(=N\NC(=O)c1cc(C)nc2ccccc12)c1ccncc1 | 14% | -20 | -2 | 5% | -12% | 6
CCC(=O)N1CCc2cc(S(=O)(=O)N3CCN(C(=O)c4ccco4)CC3)ccc21 | -5% | 14 | 6 | ? | -14% | -4
Cc1ccccc1NS(=O)(=O)c1ccc(C(=O)NN2CCCCC2)cc1 | 11% | 6 | 4 | 4% | ? | -9
COCC(C)n1c(SCC(=O)NC(=O)Cc2ccccc2)nc2ccccc2c1=O (stereo not drawn) | -15% | . | . | 5% | -2% | 0
COc1ccc(NC(=O)Nc2ccccc2F)c([N+](=O)[O-])c1 | -3% | 69* | 26* | 82% | ? | ?
CC(C)(C)/C(O)=C/c1nc2ccccc2[nH]c1=O | -18% | 11 | 6 | 28% | 38% | -35
COc1cc(/C=N/NC(=O)CC2(C)OCCO2)cc(Br)c1O | 9% | 2 | 4 | 7% | 17% | -23
O=C(NCc1ccccc1)C1=C[C@@H](c2csc3ccccc23)C[C@@H](OCCCCO)O1 | -20%[8.37 µM] | 11 | 7 | ? | ? | -97*
Cc1cccn2cc(-c3cccc(NS(=O)(=O)c4ccc(Cl)c(Cl)c4)c3)nc12 | . | . | . | . | . | -91*
COc1ccccc1-c1nc2c3ccccc3nc(=S)n2[nH]1 | 4% | -3 | -2 | 4.7µM* | 1.5µM* | -26
Cc1cc(NC(=O)NC(=O)c2ccccc2F)no1 | 5% | 77* | 32* | 149% | 171% | 58
NS(=O)(=O)c1ccc(NC(=O)c2ccc(S(=O)(=O)N3CCCCCC3)cc2)cc1 | -1% | . | . | . | . | -64*
O=C(CC1CCCC1)N1CCN(S(=O)(=O)c2ccccc2)CC1 | 19% | . | . | ? | ? | -14
CCn1nc(C)c(NS(=O)(=O)c2ccc(C)cc2)c1C | ? | -2 | 6 | 24% | -10% | -74*
NC(Cc1ccc(F)cc1)c1csc(Nc2cc(Oc3ccccc3)ncn2)n1 (stereo not drawn) | . | . | . | . | . | -10
C=CCc1ccc(OCC(O)CN2CCN(c3ccccc3OC)CC2)c(OC)c1 (stereo not drawn) | ? | 12 | -3 | 0% | 44% | -7
COc1cccc(NC(=O)Nc2ccncc2)c1 | -8% | 23 | 17* | 10µM* | -6% | -34
SMILES | HCV inhibitor | Shiga toxin inh | CHX counter | Pf growth 48h | Pf growth 96h | HCMV inh
Cc1cc2oc(=O)c(CC(=O)O)c(C)c2c2occ(-c3ccccc3)c12 | . | . | . | . | . | 37
O=C(N/N=C/c1cccc(Br)c1)c1ccc(Br)cc1 | -16% | 33 | 22* | -4% | 37% | 0
O=C(Nc1ccc(S(=O)(=O)N2CCCC2)cc1)c1ccc2c(=O)n3c(nc2c1)CCCCC3 | 11µM* | -5 | -2 | 11% | ? | -90*
CCc1ccc(CN(Cc2ccco2)c2cnc(S(C)(=O)=O)nc2C(=O)Nc2cccc(C)c2)cc1 | . | . | . | . | . | -3
COc1cc(OC)cc(C(=O)Nc2cccc3nc(C)ccc23)c1 | -12% | 1 | -2 | -16% | ? | 50
CCc1ccc(OCC(=O)Nc2ncn[nH]2)c(Br)c1 | . | . | . | . | . | 68
COc1ccc(C(=O)Nn2cnnc2)c(OC)c1 | 15% | -9 | -2 | . | -12% | -12
CCOc1ccc2nc(NC(=O)C3CCCN(S(=O)(=O)c4cccs4)C3)sc2c1 (stereo not drawn) | 14µM* | 14 | 9 | 15µM* | -14% | -24
CCCCCCSc1cc(-c2nc3ccc(C)cn3c2NCc2ccccc2)ccc1OC | -16%[8.37 µM] | . | . | 4.1µM* | 10µM* | 54
CC(C)(C)c1ccc(C(=O)Nc2ccc(S(N)(=O)=O)cc2)cc1 | 22µM* | 14 | 7 | ? | ? | -37
COc1ccc(-c2cc3c(=O)n(CC(=O)NCc4ccc(C)cc4)ncn3n2)cc1 | 6% | 10 | 2 | 4% | 92% | 21
Cc1cc(C)c(NC(=O)CSc2nc3ccccc3c(=O)n2CCCN2CCOCC2)c(C)c1 | 2% | . | . | ? | ? | -8
COc1ccc(C(=O)Nc2ccc3ccccc3c2)cc1OC | ? | 68* | 43* | 116% | 61% | 120
CC(=O)c1c(C(C)=O)c(C)n(-c2ccc(C)c(NC(=O)c3ccccc3Cl)c2)c1C | . | -5 | -2 | ? | 2.9µM* | -27
COc1cc(C(O)P(=O)(OCCC(C)C)c2ccc(N(C)C)cc2)cc(OC)c1OC (stereo not drawn) | 14% | -1 | 3 | -24% | ? | -6
C/C(=N\OCc1nc2ccccc2c(=O)n1/N=C/c1cc(C)cc([N+](=O)[O-])c1O)c1ccccc1 | 9% | 27 | 21* | 6.6µM* | ? | -10
Cn1c2cc(C(=O)O)sc2c2cnn(Cc3ccccc3F)c(=O)c21 | . | -1 | 0 | . | . | .
Cc1c(OC(C)C(=O)NCc2cccnc2)ccc2c3c(c(=O)oc12)CCCC3 (stereo not drawn) | -27% | -12 | -2 | -16% | 12µM* | -23
COc1ccc2c(c1OC)C(=O)N1N=C(c3ccccc3)CC21 (stereo not drawn) | ? | 31 | 18* | 4.1µM* | ? | ?
CC(=O)c1ccc(NC(=O)CSc2cn(CC(=O)N3CCCCCC3)c3ccccc23)cc1 | . | . | . | . | . | -9
O=C(Nc1ccc(OC(F)(F)F)cc1)c1ccccc1-n1cnnn1 | -19% | . | . | . | . | -10
CCOC(=O)c1cc2c(=O)n3ccccc3nc2n(Cc2ccco2)c1=NC(=O)c1cccc(F)c1 | . | . | . | . | . | -13
Cc1cc(NC(c2ccc(Cl)cc2)c2ccc3cccnc3c2O)no1 (stereo not drawn) | 2.5µM* | -19 | -1 | . | 0.33µM* | -98*
COc1ccc(-c2cc(-c3ccc(O)cc3)nc(N)c2C#N)cc1 | -4% | . | -1 | ? | -19% | 0
